This is an account of results in ChEMBL document CHEMBL4513216, “Probing the Open Global Health Chemical Diversity Library for Multistage-Active Starting Points for Next-Generation Antimalarials” (ACS Infect Dis, 2020).

The campaign covered roughly 65,000 compounds. About 2,100 (3.2%) showed an effect of 50% or more. The median lay at about -52%. This excerpt belongs to a sample that is enriched for strong results.

For this assay, the system named is Plasmodium falciparum. The assay can be described thus: Screen against P. falciparum Asexual Blood Stage (ABS), at 5uM. The assay is classed as functional, Dd2. The conditions noted are these: tested at 5 uM.
`CC(C)CCN1CCCC12Cc1ccccc1CNC2=O` (centres undefined): the INHIBITION came to 51.7%.

`COCCNC(=O)Nc1cccc2c1CCN(S(C)(=O)=O)C2`: the INHIBITION was -3.2%.

With `Cc1ccc(S(=O)(=O)N2CCC(O)(CN(C)C)C2)cc1` (centres undefined), the INHIBITION was 52%.

Consider `OC[C@H]1CN(Cc2c(Cl)cncc2Cl)C[C@H]1CN1CCCCCC1`, for which the INHIBITION is listed as 12.6%.

As to `CS(=O)(=O)NCc1nnc2n1CCN(Cc1ccncc1)C2`, the INHIBITION is -3.62%.

As to `CC1CCCCN1CCNC(=O)c1ccn(-c2ccc(F)cc2)n1` (centres undefined), the INHIBITION is given as 34.6%.

Consider `CN1CCC(Oc2ccc(NC(=O)c3ccccc3Br)cc2)CC1`, for which the INHIBITION is on record as -76%.

Turning to `CCOC1CCC2(CCN(C(=O)c3csnn3)CC2)c2ccccc21` (centres undefined), the INHIBITION is recorded as -79.6%.

`Cn1ccnc1CN1CCCC1CCc1ccccc1` (centres undefined): the INHIBITION is 37.6%.

As for `Cc1ccc(CN2CCC3(C2)C(=O)N(CC2CC2)c2ccccc23)s1` (centres undefined), the INHIBITION is recorded as -74.8%.

On to `Cc1nc(NCc2cccnc2)cc(C2COCCN2)n1` (centres undefined), for which the INHIBITION is -124%.

As for `CN1C(=O)CCC12CCC(NCc1ccsc1)CC2` (centres undefined), the INHIBITION turned out to be -30.4%.

Regarding `Cn1ccnc1CN1CCC2(CC(=O)N(c3ccsc3)C2)C1` (centres undefined), the INHIBITION is given as -95.1%.

As to `Cc1nc(C)n(CC2CCCN2CC(=O)Nc2ccncc2)n1` (centres undefined), the INHIBITION was -153%.

As to `CN(Cc1ccc(-n2cccn2)cc1)c1nc(N)nc2c1CCNCC2`, the INHIBITION is on record as 58.4%.

As to `NC(CC1CCCC1)c1ccc(Oc2ccccc2)cc1` (centres undefined), the INHIBITION is listed as 79.9%.

For `CC(C)(C)OC(=O)NC1CCCN(Cc2cccs2)C1` (centres undefined), the INHIBITION was 25.8%.

For `CNc1nc2cn(C3CCCC3)c(=O)c-2c[nH]1`, the INHIBITION is recorded as -45.905%.

With `CS(=O)(=O)NCCCN1CCCC1Cc1ccccc1` (centres undefined), the INHIBITION is -29%.

Take `Cc1ccc(CN2CCN(c3nc4c(s3)c(C)nn4C)C(C)C2=O)cc1` (centres undefined): the INHIBITION came to 69.8%.

In the case of `Cc1cccc(CSc2ncc(Br)c(C(=O)O)n2)c1`, the INHIBITION is on record as -52.3%.

As to `Cc1nccc(C(=O)NC(CN2CCCC2=O)c2ccccc2)n1` (centres undefined), the INHIBITION was -66.1%.

As for `COCCN1C[C@@H]2CN(c3cc(OC)ncn3)CCC[C@]2(C(=O)O)C1`, the INHIBITION was -84%.

Consider `NCc1ccnc(Oc2ccc(F)cc2)c1`, for which the INHIBITION is -151%.

`COc1ccc(C(=O)Nc2c(C(=O)N(C)C)nn(C)c2C)cc1`: the INHIBITION is on record as -64.8%.

On to `Cc1n[nH]c(C)c1C1COCCN1C(=O)c1cccc(F)c1F` (centres undefined), for which the INHIBITION is listed as 49.6%.

For `O=C(c1cccnc1O)N1CCN(Cc2ccccc2F)CC1`, the INHIBITION came out at -14.3%.

Regarding `CN(CC1CCN(CCO)CC1)CC(O)c1ccc(F)cc1` (centres undefined), the INHIBITION worked out at 69.1%.

For `Cc1cc2c(N3CCC(N(C)Cc4nccs4)CC3)ncnc2s1`, the INHIBITION was -19.4%.

As for `CCOCCNc1nc(C2CCCC2)nc2c1cnn2C`, the INHIBITION was determined as -129%.

As for `Cc1c[nH]c(C2CCCN(C(=O)CCc3c(C)n[nH]c3C)C2)n1` (centres undefined), the INHIBITION is -98.1%.

On to `CC(C)(C)c1nc(CNc2ccccc2SCCC(N)=O)cs1`, for which the INHIBITION amounted to -98.5%.

`Cc1cnn(CC(C)NCc2c(C)nn(Cc3ccccc3)c2C)c1` (centres undefined): the INHIBITION turned out to be 50.7%.

Take `Cc1ccnc(NC(=O)CCc2cnn(C)c2C)c1`: the INHIBITION was found to be -26.3%.

As for `O=c1[nH]nc2c(N3CCOCC3)nccn12`, the INHIBITION turned out to be -25.9%.

Consider `COc1cc(OC)cc(C(=O)NCC(c2cccn2C)N2CCCC2)c1` (centres undefined), for which the INHIBITION came out at 55.5%.

As to `NC(=O)C1CCCN1Cc1cccc(NC(=O)c2cc(Cl)cc(Cl)c2)c1` (centres undefined), the INHIBITION is listed as -51%.

As for `O=C(NCCn1ccnc1)N1CCCC1c1ccncc1` (centres undefined), the INHIBITION was -10%.

As for `CC(C)[C@@H](N)C(=O)NCc1cccnc1N1CCc2ccccc2C1`, the INHIBITION is given as 29%.

In the case of `O=C(CCc1nccs1)N1CCN(c2ccccn2)CC1`, the INHIBITION was -127%.

Take `Cc1cc(C)c(C(=O)N2CCCC(O)(CN3CCCC3)C2)cc1C` (centres undefined): the INHIBITION is recorded as -30.5%.

Consider `CCn1cncc1CNC(=O)c1ccc(C2CCCN2C(=O)COC)s1` (centres undefined), for which the INHIBITION came to -32.8%.

With `Cc1ccc(CNCC2Cn3nnc(-c4cnn(C)c4)c3CO2)o1` (centres undefined), the INHIBITION is listed as -32.4%.

With `O=C1NCC2(CCC(C(=O)N3CCC(O)CC3)CC2)Oc2ccccc21` (centres undefined), the INHIBITION is recorded as -99.2%.

For the compound `Cc1ccccc1C(=O)N1C[C@@H]2C(CN(C)CCc3ccccn3)[C@@H]2C1` (some centres undefined), the INHIBITION is recorded as -14.6%.

Take `CC(NC(=O)CSCC(N)=O)c1ccc(Oc2ccccc2)cc1` (centres undefined): the INHIBITION was -25.1%.

`O=C(NCCCNc1ccc(C(F)(F)F)cn1)c1ccc(F)cc1Br`: the INHIBITION turned out to be -29.4%.

Consider `CN(CCc1ccccc1)Cc1c(C2CCNCC2)[nH]c2ncccc12`, for which the INHIBITION is listed as 54.6%.

`Cc1nc(CN2CCCC2Cn2cccn2)nc2ccccc12` (centres undefined): the INHIBITION turned out to be 55.5%.

For the compound `Cc1nc(C)c(C(=O)N2Cc3ccccc3OCC2CN(C)C)o1` (centres undefined), the INHIBITION is given as -21.9%.

For `CCSc1cncc(NCc2ccc(N3CCNC(=O)C3)cc2)n1`, the INHIBITION was 38.9%.

For `CC(C)N1[C@H](Cn2cccn2)C[C@@H]2CN(Cc3ccoc3)CC[C@@H]21`, the INHIBITION is on record as 40.6%.

Regarding `CC(C)(CNC1CCCN(Cc2ccccc2F)C1)CN1CCOCC1` (centres undefined), the INHIBITION was found to be 56.4%.

As to `O=C(C1CNCCN1C(=O)CCOc1ccccc1)N1CCOCC1` (centres undefined), the INHIBITION is reported as -116%.

Regarding `Cc1nn(C)c(N2CCOCC2)c1CNCc1ccc2c(c1)OCO2`, the INHIBITION is 64.5%.

For `Cc1ccc(CN2C(=O)CCC23CCC(NCC2CCOC2)CC3)cc1` (centres undefined), the INHIBITION is -1.23%.

For `Cc1nnc2n1CCN(C(=O)C(C)Oc1ccc(C#N)cc1)C2` (centres undefined), the INHIBITION is given as -140%.

As for `CC1=C[C@@H](CC#N)[C@H](C(C)C)C[C@H]1CC(=O)N1CCN(CCO)CC1`, the INHIBITION is listed as 40%.

Take `CS(=O)(=O)N1Cc2ccccc2CC2(CCN(Cc3ccccc3)C2)C1` (centres undefined): the INHIBITION was 9.04%.

For `O=C(NCCNc1cccnc1)C(c1cccnc1)N1CCCC1` (centres undefined), the INHIBITION is recorded as -11.7%.

With `Cn1ccc(NC(=O)CN2C[C@@H]3CC[C@H]2CN(Cc2ccccn2)C3)n1`, the INHIBITION is reported as -21.7%.

In the case of `Cc1cccc(-c2nccnc2C2CCCN(C)C2)c1` (centres undefined), the INHIBITION was -10.8%.

Turning to `CC(C)(C)OC(=O)N1CCCN(Cc2ccon2)c2ccccc21`, the INHIBITION was found to be 84.5%.

For the compound `CN(CCCc1cc(-c2ccc(F)cc2)n(C)n1)CC(=O)NC(N)=O`, the INHIBITION is -152%.

Consider `COc1cccc(C(NCc2ccc(SC)cc2)c2nccn2C)c1` (centres undefined), for which the INHIBITION is given as 65.5%.

As for `CNC(=O)c1nc(CN2CCOC(CCCC(C)C)C2)no1` (centres undefined), the INHIBITION is recorded as -32%.

For the compound `CCOCC1CN(C(=O)c2cnccn2)Cc2cnn(CC3CC3)c21` (centres undefined), the INHIBITION is -127%.

`CC1CN(Cc2nc(Cc3ccccc3F)no2)CCN1C` (centres undefined): the INHIBITION is given as -114%.

Take `CC1CN(Cc2ccccc2)CCCN1CCCS(C)(=O)=O` (centres undefined): the INHIBITION was 53.2%.
